{"source": "PubChem BioAssay AID1851", "about": "(National Center for Advancing Translational Sciences (NCATS), 2009)", "note": "The campaign covered roughly 16,000 compounds. About 5,800 (36%) were called active. Another 23% or so got no clear call; they are omitted. Some of the results follow. A number with no mark means an inactive call. The call rests on the fitted dose curve; in most records, active means well fitted curve in the direction sought with a large enough effect; inconclusive means small, poorly fitted or top-dose-only effect, or effect the other way; inactive means no such curve, though single readings can be large or run the other way. On the % scale 0 is the no-effect control and ±100 the full control effect."}
{"target": "Cytochrome P450 2C19 (Homo sapiens) (UniProt P33261)", "sequence (P33261 whole entry, looked up)": "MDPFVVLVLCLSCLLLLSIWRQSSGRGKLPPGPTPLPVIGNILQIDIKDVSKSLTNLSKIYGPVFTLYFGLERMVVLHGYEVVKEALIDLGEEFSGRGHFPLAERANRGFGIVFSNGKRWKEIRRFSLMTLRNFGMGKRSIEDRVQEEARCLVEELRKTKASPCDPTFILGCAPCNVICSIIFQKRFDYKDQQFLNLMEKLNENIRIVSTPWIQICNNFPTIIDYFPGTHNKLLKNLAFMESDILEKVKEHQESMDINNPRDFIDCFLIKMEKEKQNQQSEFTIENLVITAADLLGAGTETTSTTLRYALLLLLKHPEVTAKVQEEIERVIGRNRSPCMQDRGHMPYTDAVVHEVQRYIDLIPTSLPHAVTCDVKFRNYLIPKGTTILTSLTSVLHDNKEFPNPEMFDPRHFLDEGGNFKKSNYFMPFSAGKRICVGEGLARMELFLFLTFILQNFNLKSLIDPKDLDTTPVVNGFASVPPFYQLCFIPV", "assay": "Cytochrome panel assay with activity outcomes", "conditions": "recombinant CYP, pro-luciferin dealkylation, luminescence, p450-cyp2c19; series mostly up to 57.1 µM; activity, negative = inhibition: at the top concentration"}
{"smiles": "CNC[C@H](O)[C@H](O)[C@H](O)[C@H](O)CO", "activity, negative = inhibition": "16.6% [at 25.6 µM]"}
{"smiles": "Cc1ccc(OCC(=O)NNC(=O)CCc2ccccc2)cc1", "activity, negative = inhibition": "-31.3%"}
{"smiles": "CCOc1ccccc1NC(=O)CSc1nnc(-c2cnccn2)n1C", "AC50": "15.8 µM (active)"}
{"smiles": "CCCC(CCC)C(=O)NNc1cc(=O)c2c(=O)n(C)c(=O)n(C)c2[nH]1", "activity, negative = inhibition": "-9.79%"}
{"smiles": "O=C(O)CCc1nc(-c2ccccc2-n2cccc2)no1", "activity, negative = inhibition": "-29.3% [at 11.4 µM]"}
{"smiles": "O=C(NCc1ccccc1)c1ccc(Cl)cc1[N+](=O)[O-]", "AC50": "11.2 µM (active)"}
{"smiles": "Cc1csc(NC(=O)Cc2c[nH]c3ccccc23)n1", "AC50": "7.08 µM (active)"}
{"smiles": "CCCC(=O)NC(Nc1ccccc1F)C(Cl)(Cl)Cl", "note": "(configuration not stated)", "AC50": "2.82 µM (active)"}
{"smiles": "COC(=O)c1sccc1NC(=O)CSc1ccc(Cl)cc1", "AC50": "7.08 µM (active)"}
{"smiles": "CNC(=S)NNC(=O)c1sccc1OCc1ccc(C)cc1", "AC50": "5.01 µM (active)"}
{"smiles": "Cc1noc(C)c1-c1ccc2ncnc(NC3CCNCC3)c2c1", "AC50": "15.8 µM (active)"}
{"smiles": "O=C(O)c1ccccc1C1c2ccccc2Oc2ccccc21", "activity, negative = inhibition": "9.43% [at 11.4 µM]"}
{"smiles": "C[N+]1(CCCC[N+]2(C)CCCCCCC2)CCCCCCC1", "activity, negative = inhibition": "34.1% [at 11.4 µM]"}
{"smiles": "CCCC[C@H]1C[C@@H]1[C@@H]1N(P(=O)(c2ccccc2)c2ccccc2)C[C@@](O)(c2ccccc2)CC12CC2", "AC50": "inactive"}
{"smiles": "CCNc1ncc2ncc(=O)n(C3CC3)c2n1", "activity, negative = inhibition": "-16.6%"}
{"smiles": "C#CCCCO/N=C1/C[C@@H](O)[C@@H](O)[C@@H]2[C@@H]3C(=O)N(CCC(=O)OCC)C(=O)[C@H]3CC[C@@H]12", "activity, negative = inhibition": "-1.53% [at 11.4 µM]"}
{"smiles": "Cc1ccc(NC(=O)C(C)N2C(=O)C3C4CC(C(Br)C4Br)C3C2=O)cc1", "note": "(configuration not stated)", "AC50": "12.6 µM (active)"}
{"smiles": "COc1ccc(/C(C)=N/NC(=O)c2ccc(CSc3cccc4cccnc34)cc2)cc1OC", "AC50": "2.51 µM (active)"}
{"smiles": "O=C(N/N=C/c1c[nH]c2ccccc12)c1ccn(Cc2ccc(Cl)cc2Cl)n1", "AC50": "2 µM (active)"}
{"smiles": "CC1(C)CC(=O)c2cn3ncnc3nc2C1", "AC50": "15.8 µM (active)"}
{"smiles": "COc1ccccc1-c1nc(N2CCN(C)CC2)c2ccccc2n1", "activity, negative = inhibition": "1.78%"}
{"smiles": "CCNC(=O)c1ccc(-n2nc(C)cc2-c2ccccc2)cc1", "AC50": "11.2 µM (active)"}
{"smiles": "O=C(Nc1cccc2ncccc12)c1ccc(-c2ccc(Br)cc2)o1", "AC50": "4.47 µM (active)"}
{"smiles": "N#CCCn1c(=O)c(CCc2ccccc2)nc2cnc(Oc3ccccc3)nc21", "AC50": "31.6 µM (active)"}
{"smiles": "COC(=O)N1CCC2(CC1)CCN(C(c1ccccc1)c1ccccc1)CC2", "activity, negative = inhibition": "-44.4%"}
{"smiles": "Cc1c(C#N)c(=O)oc2ccc3ccccc3c12", "activity, negative = inhibition": "6.24%"}
{"smiles": "CCS(=O)(=O)N1CCN(c2c(Cl)cccc2[N+](=O)[O-])CC1", "AC50": "10 µM (active)"}
{"smiles": "CO[C@H]1C[C@@H]2C[C@H](O)C[C@@H](CC(=O)O[C@@H](/C=C\\CC(C)C)C[C@@H]3CC[C@H](C)[C@@H](C1)O3)O2", "activity, negative = inhibition": "2.79% [at 11.4 µM]"}
{"smiles": "Cc1ccc(N(C(C)C(=O)Nc2cc(Cl)ccc2Oc2ccccc2)S(C)(=O)=O)cc1", "note": "(configuration not stated)", "AC50": "1.41 µM (active)"}
{"smiles": "N#Cc1cccc(-c2cncnc2NCc2cccnc2)c1", "AC50": "3.98 µM (active)"}
{"smiles": "COC(=O)[C@@H]1CC[C@H](C)[C@@H](c2ccc(C)cc2)N1C(=O)c1ccc(/C=N\\O[C@@H](C)CN2CCCCc3nc(C)c(C)cc32)cc1", "activity, negative = inhibition": "-15.5% [at 11.4 µM]"}
{"smiles": "Cn1cc(-c2nc3cnc(Oc4ccccc4)nc3n(Cc3cccs3)c2=O)c2ccccc21", "activity, negative = inhibition": "-11%"}
{"smiles": "Cc1ccc(CCNC(=O)C2CC(c3ccccc3[N+](=O)[O-])=NO2)cc1", "note": "(configuration not stated)", "AC50": "11.2 µM (active)"}
{"smiles": "Cc1ccc(C(C(=O)NC2CCCCC2)N(CC2CCCO2)C(=O)CNC(=O)c2cccs2)cc1", "note": "(configuration not stated)", "AC50": "10 µM (active)"}
{"smiles": "COc1ccc(NC(=O)CSc2nnc(C3CC3)n2-c2ccccc2)cc1", "AC50": "20 µM (active)"}
{"smiles": "CN(C)c1ncnc2ccc(-c3ccccc3C(F)(F)F)cc12", "AC50": "3.98 µM (active)"}
{"smiles": "CC(=O)Oc1ccccc1C(=O)Oc1ccccc1C(=O)O", "activity, negative = inhibition": "-8.83% [at 25.6 µM]"}
{"smiles": "CCCS(=O)(=O)N1CCCC(C(=O)N2CCN(C(=O)OCC)CC2)C1", "note": "(configuration not stated)", "activity, negative = inhibition": "23%"}
{"smiles": "CC(C)CN1CCCC2(CCN(C(=O)c3cc(C(F)(F)F)cc(C(F)(F)F)c3)CC2)C1", "activity, negative = inhibition": "-8.77%"}
{"smiles": "O=[N+]([O-])c1ccc(/C=N/N/C(=N/c2ccccn2)c2ccccn2)cc1", "AC50": "28.2 µM (active)"}
{"smiles": "CS(=O)(=O)N1CCC2(CC1)CN(C(c1ccccc1)c1ccccc1)C2", "activity, negative = inhibition": "6.14%"}
{"smiles": "CCOc1ccc(/C(O)=C2/C(=O)C(=O)N(CC3CCCO3)C2c2ccc(C)o2)cc1", "note": "(configuration not stated)", "activity, negative = inhibition": "-29%"}
{"smiles": "N#Cc1cc(-c2ccccc2)cnc1Sc1ccc(Cl)cc1", "AC50": "4.47 µM (active)"}
{"smiles": "O=C(O)[C@H]1CCCNC1", "activity, negative = inhibition": "-20.1%"}
{"smiles": "OCCCN=C1CCCCC1", "activity, negative = inhibition": "31.2% [at 11.4 µM]"}
{"smiles": "CON/C=C(\\C=Nc1ccccc1)c1ncc(C(F)(F)F)cc1Cl", "AC50": "3.55 µM (active)"}
{"smiles": "COc1cccc([C@@H]2Oc3ccc(Br)cc3C(=O)[C@H]2O)c1", "AC50": "3.16 µM (active)"}
{"smiles": "CCn1nc(C)c(NC(=O)/C=C/c2cnn(C)c2C)c1C", "activity, negative = inhibition": "0.913%"}
{"smiles": "Clc1ccc(-c2cc3ccccc3[nH]2)cc1", "AC50": "3.16 µM (active)"}
{"smiles": "COc1ccc(-n2c(=O)c(C)nc3cnc(N4CCOCC4)nc32)cc1", "activity, negative = inhibition": "-16.1%"}
{"smiles": "CC(C)(C)OC(=O)[C@H]([C@@H]1N[C@@H](C(=O)O)C(C)(C)S1)N1C(=O)c2ccccc2C1=O", "activity, negative = inhibition": "36.7% [at 11.4 µM]"}
{"smiles": "COc1ncc2ncc(=O)n(Cc3ccc(F)cc3)c2n1", "AC50": "7.94 µM (active)"}
{"smiles": "O=C(NC(=S)Nc1cccc(Cl)c1N1CCCCC1)c1ccco1", "AC50": "6.31 µM (active)"}
{"smiles": "Cc1ccccc1OC/C(O)=C(\\C#N)c1nc2ccccc2[nH]1", "activity, negative = inhibition": "-17.2%"}
{"smiles": "O=C(CNC(=O)c1ccco1)OCc1c(F)cccc1Cl", "AC50": "15.8 µM (active)"}
{"smiles": "COc1ccc(C2C(C(=O)N3CCN(C)CC3)c3ccccc3C(=O)N2C2CCCCC2)cc1", "note": "(configuration not stated)", "activity, negative = inhibition": "2.2%"}
{"smiles": "Cn1c(=O)c(-c2ccc(F)cc2)nc2cncnc21", "activity, negative = inhibition": "-7.45%"}
{"smiles": "Cc1cc(C)c(C#N)c(SCS(=O)c2ccc(C(C)(C)C)cc2)n1", "note": "(configuration not stated)", "AC50": "3.16 µM (active)"}
{"smiles": "Cc1noc(C)c1C(=O)N1CCC2(CCCN(Cc3ccc(C#N)cc3)C2)CC1", "activity, negative = inhibition": "-20.6%"}
{"smiles": "O=c1c(-c2cccs2)nc2cnc(N3CCNCC3)nc2n1Cc1cccs1", "AC50": "5.01 µM (active)"}
{"smiles": "CCOc1ccccc1Nc1nc(-c2sc(NC(=O)c3ccccc3)nc2C)cs1", "AC50": "3.16 µM (active)"}
{"smiles": "CCn1c(CCCc2nc3c([nH]2)c(=O)n(C)c(=O)n3C)nc2c1c(=O)n(C)c(=O)n2C", "activity, negative = inhibition": "2.28% [at 11.4 µM]"}
{"smiles": "O=S(=O)(c1ccccc1)N1N=C(c2cccs2)CC1c1ccc(Br)cc1", "note": "(configuration not stated)", "AC50": "2 µM (active)"}
{"smiles": "CN1CCN(c2ccnc(-c3ccc(N(C)C)cc3)n2)CC1", "activity, negative = inhibition": "-40.7%"}
{"smiles": "O=C(c1ccco1)N1CCC2(CC1)CN(Cc1cc(C(F)(F)F)cc(C(F)(F)F)c1)C2", "activity, negative = inhibition": "-26.9%"}
{"smiles": "Nc1ccc(N2C(=O)c3ccccc3C2=O)c(Cl)c1", "activity, negative = inhibition": "-14.9%"}
{"smiles": "Cc1nc2cnc(Nc3ccccc3)nc2n(C)c1=O", "activity, negative = inhibition": "-7.31%"}
